# Source: PubChem BioAssay
# Rows were chosen to be rich in hits. Some 7.9% of all compounds tested hit in one or more screens of this group.
# KB-V1 cytotox: qHTS assay for MDR1-selective chemotherapeutics: Primary screen using the drug-selected MDR subline cells KB-V1 | KB-V1 MDR cells viability, CellTiter-Glo, 72 h | Potency, µM (top dose mostly 46.1 µM), hits mostly cytotoxic | 400,000 tested, 3.4% active | AID 1347076, 2019; further: on the % scale 0 is the no-effect control and ±100 the full control effect; nearly all actives have a fitted effect of over 60% in size
#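 Cytotoxicity via CellTiter-Glo luminescence after 72 h compound exposure at 37 degrees C. Cells: drug-selected KB-V1 line, DMEM phenol-red free plus 10% FBS. Compounds tested at multiple concentrations; normalized data fitted to concentration-effect curves.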
# HT1080 IDH1KD tx: qHTS for induction of synthetic lethality in tumor cells producing 2HG: qHTS for the HT-1080-IDH1KD cell line; HT-1080 IDH1 knockdown viability, ATP luminescence, 48 h; Potency, µM (titrated, usually from 46.1 µM), for inactives: at the highest dose activity, negative = toxicity, usual class: cytotoxic; 360,000 tested, 2% active; AID 686971, 2013;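 further: 0% = DMSO wells and -100% = cell-free medium wells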
#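 Assay cells: HT-1080 with IDH1 knockdown, 750 per well, RPMI/5% FBS. Exposure: 48 h at 37 °C following 2 h pre-incubation. Read: CellTiter-Glo luminescence; fitted concentration-response, curve class assigned.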
# SW480 rereplic: A quantitative high throughput screen for small molecules that induce DNA re-replication in SW480 colon adenocarcinoma cells. SW480 DNA re-replication, Hoechst DNA content imaging, 48 h. Potency, µM (highest dose often 46.1 µM), for the others: at the highest dose re-replication activation, most hits filed as activators. 340,000 tested, 1.8% active; further: % of control where 0% means no effect; nearly all actives have a fitted effect of over 55% in size
#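 Image-based read-out: total Hoechst fluorescence of nuclei (405 nm excitation, 500-530 nm emission), with hits raising the fraction of high-intensity nuclei. SW480 colon cells incubated 48 hr with compounds at 37 C.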
# MCF10A rereplic: A quantitative high throughput screen for small molecules that induce DNA re-replication in MCF 10a normal breast cells; 350,000 tested, 2.9% active; MCF 10A DNA re-replication, Hoechst nuclear intensity, 48 h; AID 624296, 2012; Potency, µM (titrated, usually from 46.1 µM), for the others: top-dose activity, positive = re-replication, usual class: activators; further: % of control where 0% means no effect; nearly all actives have a fitted effect of over 50% in size
# KB-3-1 tox: qHTS assay for MDR1-selective chemotherapeutics: Primary screen using the parental adenocarcinoma cell KB-3-1; KB-3-1 viability, CellTiter-Glo ATP luminescence, 72 h; Potency, µM (highest dose often 46.1 µM), hits mostly cytotoxic; 400,000 tested, 1.4% active; further: on the % scale 0 is the no-effect control and ±100 the full control effect; nearly all actives have a fitted effect of over 60% in size
#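 Cytotoxicity measured as CellTiter-Glo luminescence after 72 h at 37 C. Compound titrations were pinned onto drug-naive KB-3-1 parental adenocarcinoma cells grown in DMEM with 10% FBS, and normalized data fitted to concentration-response curves.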
# HT1080NT lethal: qHTS for induction of synthetic lethality in tumor cells producing 2HG: qHTS for the HT-1080-NT fibrosarcoma cell line; HT-1080-NT fibrosarcoma viability, CellTiter-Glo ATP luminescence, 48 h; Potency, µM (series often up to 46.1 µM), inactives show top-dose activity, negative = less viability, usual class: cytotoxic; 360,000 tested, 1.6% active;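 further: NT is the 2HG producing partner of a matched IDH1 knockdown line; 0% = DMSO-treated cells and -100% = media-only wells without cells; nearly all actives have a fitted effect of over 55% in size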
#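 Viability of the 2HG-overproducing fibrosarcoma line after 48 hours of compound exposure at 37 degrees C was determined by luminescence with CellTiter-Glo, and concentration-effect curves were then fitted and categorized.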
# Active calls of the source: *; i = inactive; ? = inconclusive; . = no result shown; [ ] = another dose, or the depositor's remark. The call rests on the fitted dose curve; in most records, active means well fitted curve in the direction sought with a large enough effect; inconclusive means small, poorly fitted or top-dose-only effect, or another doubt; inactive means no such curve, though single readings can be large; an effect the other way counts as inactive or inconclusive. Potency means the concentration at half of the fitted maximal effect.
SMILES,KB-V1 cytotox,HT1080 IDH1KD tx,SW480 rereplic,MCF10A rereplic,KB-3-1 tox,HT1080NT lethal
COc1cccc(NC(=O)CSc2nc3ccccc3cc2Cc2ccccc2)c1,i,4%,0%,0%,i,9%
COc1ccc(C)cc1Nc1nc(-c2ccccc2O)nc2ccccc12,i,-4%,-12%,?,i,0%
COc1cc(NC(=O)CCCC(=O)OCC(F)(F)C(F)F)nc(OC)n1,i,-5%,?,23µM*,i,0%
COc1ccc(-c2cc(CCC(=O)N3CCN(c4cc(C)ccc4C)CC3)on2)cc1,i,-9%,0%,?,i,-4%
CCN(CC(=O)Nc1ccccc1OC)C(=O)COc1ccc(C#N)cc1,i,0%,-93%,4%,i,3%
O=C1CCCN1CC(=O)N1CCCC(Nc2cccc(F)c2)C1 (configuration not stated),.,11%,-2%,-2%,.,1%
Cc1ccccc1NS(=O)(=O)c1ccc(N2CCCC2=O)cc1,2.6µM*,9.2µM*,3.7µM*,12µM*,5.2µM*,12µM*
Cc1ccc(C)c(OCC(=O)Nc2ccc(N3CCOCC3)cc2)c1,?,2%,-5%,-3%,i,-3%
NC(=O)c1cccc(-c2ccnc3c2CC(C(=O)Nc2cccc(Oc4ccccc4)c2)O3)c1 (configuration not stated),?,23µM*,.,.,i,?
CSc1nc2ccc(S(=O)(=O)NC3CCCCC3)cc2s1,16µM*,-2%,-9%,2%,?,0%
CCc1nn(Cc2cc(C)ccc2C)c(=O)c2cc3cc(C)ccc3n12,i,.,.,.,i,.
Cc1ccc(C)c(NC(=S)NNC(=O)c2sccc2C)c1,?,?,0%,-3%,i,8.9µM*
O=C(NCC1CCCN1S(=O)(=O)c1cccs1)c1cccc(Cl)c1 (configuration not stated),?,-18%,2.9µM*,8%,i,-17%
COc1ccc(NC(=O)CCSc2ccc3ccccc3n2)cc1,i,-2%,-3%,10µM*,i,0%
CCOC(=O)N1CCN(C(=O)CSc2nnc(-c3cccc(OC)c3)o2)CC1,i,7%,?,?,i,6%
Cc1[nH]nc2c1C(c1cccs1)C1=C(CCCC1=O)N2 (configuration not stated),i,1%,-2%,2%,i,-1%
O=[N+]([O-])c1ccc(N/N=C/c2cccnc2)cc1,i,7.3µM*,?,13%,i,-26%
O=C(NCCc1ccccn1)c1cc(-c2ccc(Cl)c(Cl)c2Cl)nc2ccccc12,5.8µM*,?,-2%,8%,?,-3%
CN(C)c1ccc(C(=O)NCC(c2cccs2)N2CCOCC2)cc1 (configuration not stated),i,3%,-2%,3%,i,5%
CCc1sc(C(=O)Nc2ccc(OC)c(S(=O)(=O)N3CCOCC3)c2)cc1C,i,-11%,-18%,7%,i,-1%[9.24 µM]
CC1CCc2c(sc(NC(=O)c3cc(-c4ccc(Br)cc4)on3)c2C(N)=O)C1 (configuration not stated),?,.,.,.,i,.
CNC(=O)C(=O)Nc1c(O)c2ccccc2[nH]c1=O,i,12%,-2%,6%,i,27%
COc1ccccc1NCC(O)COc1ccc(C(C)(C)C)cc1 (configuration not stated),i,16µM*,2%,?,i,16µM*
COc1cccc2c1nc(C)c1cc(C)oc12,i,0%,-2%,0%,i,-7%
O=C(N/N=C/c1ccccc1[N+](=O)[O-])c1ccncc1,i,4%,-10%,-1%,i,13%
SMILES,KB-V1 cytotox,HT1080 IDH1KD tx,SW480 rereplic,MCF10A rereplic,KB-3-1 tox,HT1080NT lethal
CC1CCN(S(=O)(=O)c2cc(C(=O)N3CCN(c4ccccc4F)CC3)n(C)c2)CC1,?,.,.,.,i,.
CCc1nc(N2CCN(C(=O)c3ccccc3)CC2)c2c3c(sc2n1)CCCC3,?,?,0%,?,?,?
CN(C)c1ccc(NS(=O)(=O)c2ccc(Cl)cc2)cc1,i,-9%,21µM*,1%,i,-5%
Cc1noc(C)c1COc1ccc(CC(=O)NCc2ccccc2)cc1,?,1.2µM*,?,5.8µM*,?,?
O=C(CCNS(=O)(=O)c1cccs1)N1CCCCCC1,i,-1%,0%,2%,i,-6%
CCc1ccc(NC(=O)c2ccc(OC)c([N+](=O)[O-])c2)cc1,15µM*,10%,-87%,-7%,i,21%
CCn1c(SCC(=O)NCc2ccccc2)nc2nc3c(cc2c1=O)CCCC3,i,-15%,0%,10%,i,-12%
CCCNC(=O)C(=O)Nc1ccc2c(c1)N(S(=O)(=O)c1cccs1)CCC2,?,?,18µM*,15µM*,?,?
Cc1cccc(N2CCN(C(=O)c3cc4c(=O)n(C)c5ccccc5c4s3)CC2C)c1 (configuration not stated),i,.,.,.,i,.
COc1cc(OC)c(OC)cc1CNC(=O)c1ccc(COc2ccccc2)cc1,12µM*,-26%,3%,8%,?,-3%
O=C(CCC(=O)Nc1ccc(F)cc1)N/N=C/c1cc([N+](=O)[O-])ccc1O,i,-14%,?,17%,i,-27%
CC1=C(C(=O)N2CCOCC2)CC(CC(=O)NC(c2ccccc2)c2ccccc2)C(=O)N1CCC1=CCCCC1 (configuration not stated),10µM*,-17%,.,.,i,-19%
Cc1cccc(-n2c(N)c(-c3nc4ccccc4n3C)c3nc4ccccc4nc32)c1,i,-1%,5.8µM*,?,i,3%
CCOc1ccc(Br)cc1S(=O)(=O)Nc1ccc(C(=O)Nc2ccc(C)cc2)cc1,7.3µM*,-17%,0%,?,i,-11%
CCOC(=O)Nc1nc2ccc(Cn3cccc3)cc2[nH]1,1.2µM*,?,1.3µM*,3.3µM*,0.58µM*,3.3µM*
